Screening data deposited in PubChem by National Center for Advancing Translational Sciences (NCATS).
In the library only some 1.8% were active in any assay of this set; here they are far more common.
Akt phos inh: inhibitors of Akt phosphorylation; activity change, % for hits at 50 µM; actives 0.32% (n = 360,000); Neuro2A IGF-stimulated pAkt S473 HTRF, 20 min; active compounds read low; in the data active = activity change below about -80%; inconclusive = mostly about -51% to -80%
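Neuro2A cells in DMEM with 0.5% FBS, overnight at 37 deg C, given compound at single 50 µM final, then IGF (6 nM final) for 20 min at 37 deg C. Lysed; phospho-Akt Ser473 by HTRF after 24 h, 665/615 ratio.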
CCT chaperon mod: modulators of cytosolic chaperonin (CCT/TRiC) activity; activity change, % (concentration not given with the values), hits read low; purified chaperonin ATPase assay, HTRF ADP detection, 30 min; actives 0.3% (n = 360,000); AID 651819; in the data active = activity change below about -30%
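We incubate TRiC, 40 or 20 nM final, with library compounds at 76 uM and 10 uM ATP for 30 min at 37 °C. ADP formed is detected with Transcreener HTRF reagents after 30 min at room temperature.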
A-T KAP1 phos: potential ataxia-telangiectasia treatment; Potency, µM (titrated, usually from 57.5 µM), most hits filed as activators; actives 0.19% (n = 320,000); F2112 A-T fibroblasts, KAP-1 phosphorylation AlphaLISA; neocarzinostatin DNA damage 30 min before lysis; AID 485349; note: nearly all actives have a fitted effect of over 45% in size
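ATM-like activity read as KAP-1 phosphorylation via AlphaLISA donor/acceptor antibody pairs after lysis and 6 hr at 25C. Cells were ATM-null patient fibroblasts (F2112, hTERT), dosed 60 min, then exposed to the DSB inducer NCS for 30 min.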
BRCA1 expr up: activators of BRCA1 expression; AID 624202; actives 1.1% (n = 380,000); Potency, µM (doses to about 46.1 µM), actives largely listed as activators; MCF7-BRCA1-FFLuc reporter, luminescence, 48 h; response scale: scaled: vehicle 0%, 10 µM genistein 100%; note: nearly all actives have a fitted effect of over 80% in size
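Reporter cells (MCF7, BRCA1 promoter-firefly luciferase) received library compounds across a concentration series for 48 h. End-point luminescence was measured and concentration-effect curves derived after normalization.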
Mm-Cpn inhibitor: blocks the Methanococcus maripaludis chaperonin Mm-Cpn. purified Mm-Cpn ATPase, ADP Transcreener TR-FRET. Potency, µM (doses to about 76.9 µM), actives largely listed as inhibitors. actives 0.031% (n = 330,000); note: nearly all actives have a fitted effect of over 80% in size
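TR-FRET (320 nm excitation; 590 and 665 nm emission) reports ADP made from 10 uM ATP by 25 nM enzyme; compounds were preincubated 10 min, reaction run 30 min, both at 37°C.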
Numbers stand for hits; . = inactive; ? = inconclusive; / = no result shown; ! = not active in a repeat. Unless noted, calls come from the whole dose curve; as a rule, active = well fitted curve in the direction sought with a large enough effect; inconclusive = small, poorly fitted or top-dose-only effect, or another doubt; inactive = no such curve, though single readings can be large; an effect the other way counts as inactive or inconclusive.

SMILES | Akt phos inh | CCT chaperon mod | A-T KAP1 phos | BRCA1 expr up | Mm-Cpn inhibitor
COc1cccc(OCc2cc(C(=O)NCc3ccccn3)no2)c1 | . | . | . | 13µM | .
O=C(CSc1ncn(-c2ccccc2)n1)Nc1nncs1 | . | . | . | . | .
CC(OC(=O)CNC(=O)c1ccc(Cl)c([N+](=O)[O-])c1)C(=O)NC1CCCCC1C (stereo not given) | . | . | . | . | .
Cc1c(NC(=O)c2ccc(C(C)(C)C)cc2)cccc1[N+](=O)[O-] | . | . | . | 7.94µM | .
CC1CCN(S(=O)(=O)c2c[nH]c(=O)[nH]c2=O)CC1 | . | . | . | . | .
C[n+]1ccc(/C=C/c2cc[n+](C)c3ccccc23)c2ccccc21 | / | / | / | . | /
Cc1ccc(C(=O)NC(=S)Nc2cccnc2Cl)cc1 | . | . | . | 11µM | .
O=[N+]([O-])c1ccc(/C=C/c2ccncc2)cc1 | . | . | . | 10µM | .
CCC(=O)n1nc(-c2ccc(Cl)cc2)nc1SC | . | . | / | 10µM | .
CCOc1ccc(-c2csc(NC(=O)c3ccc(S(=O)(=O)N4CCc5ccccc5C4)cc3)n2)cc1 | . | . | . | . | ?
Cc1nc(-c2ccccc2)nn1-c1ccc([N+](=O)[O-])cc1 | . | . | / | 5µM | /
Cc1cc(NCc2ccccc2)n2ncc(-c3ccccc3)c2n1 | . | . | . | ? | .
C=CCn1c(C)cc(C(=O)CSc2nc3ccccc3c(=O)[nH]2)c1C | -110% | . | . | ? | .
COc1ccc2cc(C#N)c(SCC(=O)N3CC(=O)Nc4ccccc43)nc2c1 | . | . | . | . | .
Cc1cc(Cl)ccc1OCc1nnc(-c2ccccc2C)o1 | . | . | . | 10µM | .
CCc1ccc(NC(=O)N2CCC(c3ccccc3)C2)cc1 (stereo not given) | . | . | . | ? | .
O=C(Nc1ccc(Cl)cc1)Nc1ccc(Cl)c(Cl)c1 | . | . | . | . | .
COc1ccc(C(=O)NCCSC2CCCCC2)cc1 | . | . | . | 1.8µM | .
O=C(NCC1CCCCC1)c1ccc(F)cc1Cl | . | . | . | 5.6µM | .
O=C(N=C1c2ccccc2CN1c1ccc(F)c(Cl)c1)c1cccnc1Cl | / | / | . | / | .
CCCc1cc(=O)oc2cc(OCc3ccc(C(=O)O)cc3)ccc12 | . | . | . | . | .
Cc1cccc(CCNc2nc3ccccc3n3nnnc23)c1 | -87.4% | . | . | . | .
COc1ccccc1CCN1CCCC(CN(C)C(=O)CCC(N)=O)C1 (stereo not given) | . | . | . | . | .
Cc1cc(/C=N/Nc2ccc([N+](=O)[O-])cn2)c(C)n1-c1ccccc1 | . | . | . | 10µM | ?
O=C(Nc1nnc(CCc2ccccc2)s1)C1CCN(C(=O)c2ccco2)CC1 | / | / | / | . | /
SMILES | Akt phos inh | CCT chaperon mod | A-T KAP1 phos | BRCA1 expr up | Mm-Cpn inhibitor
Cc1ccc(OCCN2CCC2(C)C(=O)NCc2ccc(C(F)(F)F)cc2)cc1 (stereo not given) | . | . | / | . | /
CCN(CC)c1ccc(NC(=O)C(Cc2ccccc2)NS(=O)(=O)c2ccc(Br)s2)c(C)c1 (stereo not given) | / | / | / | . | /
O=C1NC(=S)N/C1=C/c1cccc2ccccc12 | . | . | . | 13µM | .
CCCn1c(NC(=O)c2ccc(F)cc2)nc2ccccc21 | . | . | . | . | .
CCC(=O)N(C)CCc1cc2c(c(OC)c1/C=N/Nc1ccc(C(=O)O)cc1)OCO2 | . | . | 40µM | . | .
COc1cccc(C(=O)N/N=C(\C)CC(=O)Nc2ccc(N(C)C)cc2)c1 | . | . | . | . | .
CCOc1ccc(S(=O)(=O)NCCC(=O)OCC(=O)Nc2cc(C)on2)cc1 | . | . | . | . | .
C=C(c1nc2ccccc2s1)C1Cc2cccc3c2N(CCC3)C1 (stereo not given) | / | / | / | . | /
O=S(=O)(c1ccccc1)N1CCN(c2cc(-c3ccccc3)nc3ncnn23)CC1 | -88% | . | . | . | .
CC1CCCCC1NC(=O)c1cc2c(=O)n3ccccc3nc2n1C (stereo not given) | / | . | ? | . | .
COc1ccc(S(=O)(=O)N2CCN(c3nc(-c4ccccc4)nc4ccccc34)CC2)cc1 | / | / | / | . | /
Cc1cc(N)n(-c2ncnc3scc(-c4ccc(Cl)cc4)c23)n1 | -82% | . | . | . | .
COc1ccc(CCc2nc(C)ccc2O)cc1 | . | -67! | . | ? | .
COc1cc(C)ccc1OCCCOc1ccccc1Cl | . | . | . | 13µM | .
COc1cc2nc(N3CCCN(C)CC3)nc(NC3CCNCC3)c2cc1OC | / | / | / | . | /
CCOC(=O)C1CCN(S(=O)(=O)c2ccc(Cl)cc2OC)CC1 | . | . | . | . | .
COc1ccc2nc(NC(=S)NC(=O)c3ccco3)sc2c1 | . | . | . | 5µM | .
COc1cc(C)ccc1OCCOc1ccccc1Cl | . | . | . | ? | .
Cc1ccc(NC(=O)NCc2c(C)nn(C)c2C)cc1Cl | . | . | . | 5µM | .
O=C(OCC(=O)N1CCOCC1)c1ccc2ccccc2c1O | . | . | . | 3.2µM | .
Cc1cc(OCCN2CCOCC2)ccc1Cl | . | . | . | 13µM | .
O=C1CC(N2CCN(c3nc4ccccc4s3)CC2)C(=O)N1Cc1cccs1 (stereo not given) | -143% | . | . | . | .
COc1cccc(/C(C)=N/NC(=O)c2ccc(N(C)C)cc2)c1 | . | . | . | 4.5µM | .
O=C(c1cccs1)N1CCC(c2ccccc2)C1 (stereo not given) | . | . | . | 3.55µM | .
COc1ccc2nc(N3CCC(C)CC3)c(C#N)cc2c1 | -102.8% | . | . | 11.2µM | .
SMILES | Akt phos inh | CCT chaperon mod | A-T KAP1 phos | BRCA1 expr up | Mm-Cpn inhibitor
CC(C)CN1CCNC(=O)C1CC(=O)NCCc1cnn(-c2ccccc2)c1 (stereo not given) | . | . | . | . | .
O=C(CC1OC(=O)c2ccccc21)Nc1cc(Cl)ccc1N1CCOCC1 (stereo not given) | . | . | . | . | .
CCCCCCN1C[C@H](n2cc(C3CC3)nn2)[C@@H](O)C[C@@H]1c1ccc(OC)cc1 | . | . | / | . | /
COc1ccc(NC(=O)c2sc3nc4c(cc3c2N)CN(Cc2ccccc2)CC4)c(OC)c1 | / | / | / | . | /
COc1ccccc1OC(C)C(=O)Nc1ccc(S(=O)(=O)N2CCN(C)CC2)cc1 (stereo not given) | . | . | . | . | .
Cc1ccc(-c2nn(-c3ccc(F)cc3)cc2C(=O)NCCCN2CCCC2=O)cc1 | . | . | . | . | .
CC(=O)n1nc(-c2ccco2)nc1SCc1ccccc1 | . | . | . | 11µM | .
Cc1nn(-c2ccc(N3CCCCC3)nn2)c(C)c1CCC(=O)Nc1ccc(F)c(F)c1 | . | . | . | 2.2µM | .
CCc1cccc(NC(=O)COC(=O)c2ccccc2OCc2ccccc2Br)c1 | / | / | / | . | /
